Nine compounds from PubChem BioAssay (NCI) can be followed below.

Holding throughout (assay): NCI-60 one-dose screen, 48 h (100 = growth as untreated, 0 = no growth, -100 = all killed)
Common to all, as to conditions: 10 µM unless noted

The test system of test [1] is HCT-15 colon.
The test system of test [2] is HT29 colon.
Test [3] deals with SNB-75 CNS.
Test [4] has as its system SNB-19 CNS.
Test [5] has as its system PC-3 prostate.
In test [6] the test system is SK-MEL-5 melanoma.
The test system of test [7] is UACC-62 melanoma.
Test [8] has as its system LOX IMVI melanoma.
For test [9], the system named is SK-MEL-28 melanoma.
The subject of test [10] is SK-MEL-2 melanoma.
Test [11] deals with EKVX NSCLC.
In test [12] the test system is SN12C renal.
For test [13], the system named is UO-31 renal.
Test [14] relates to TK-10 renal.
Test [15] relates to ACHN renal.
Test [16] relates to CAKI-1 renal.
Test [17] concerns A498 renal.
For test [18], the system named is CCRF-CEM leukemia.
For test [19], the system named is MOLT-4 leukemia.
Test [20] concerns U251 CNS.

SMILES strings stand for the structures. This is part of a sample that, as a whole, favours compounds with a hit. Of some 83,000 tested, about 20% had one in any assay.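 Cells were grown in 96-well plates and exposed to the test compound at a single concentration for 48 hours; results are reported as percent growth, with values below 10 considered active.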 Unmarked numbers belong to inactive results. The source made the active and inactive calls.

With `O=C(c1ccc2ncc(-c3nc(NC4CC4)ncc3F)n2c1)N1CCOCC1`, the growth in test [1] is 23.8%; in test [2], 26.4%; in test [3], -21.6% (active); in test [4], 45.8%; in [5], 52.6%; in test [6] it was -51.8% (active). The growth in test [7] was 16.9%; in [8], -0.283% (active); in [9], 45.4%; in test [10], 27.7%; in [11], 49.2%; in test [12], 30.1%. Moreover, the growth in test [13] is -33.4% (active); in test [14], 41.9%; in [15], 0.254% (active); in [16], 3.25% (active); in test [17] it was -30.3% (active); in [18] it was 19.5%. In addition, in test [19], the growth is 16%.
As for `COC(=O)c1c2c(c(C)[n+]([O-])c1C)C(=O)C=C(NCc1cccc(OC)c1)C2=O`, the growth in test [1] is -74.8% (active); in [2], 2.57% (active); in test [3], -97.7% (active); in test [4], -88.4% (active); in [5] it was -2.04% (active); in [6], -97.2% (active). The growth was -68.1% (active) in test [7]; -79.7% (active) in test [8]; -22.3% (active) in test [9]; -64.6% (active) in [10]; -68.7% (active) in [11]; -93.4% (active) in test [12]. The growth is -62.5% (active) in test [13]; 4.5% (active) in [14]; -81.5% (active) in test [15]; -32.6% (active) in test [16]; -17.1% (active) in test [18]; -45.9% (active) in test [19].
Consider `COc1cc(C2=NN(c3ccc(S(N)(=O)=O)cc3)C(c3ccc(Cl)cc3)C2)cc(OC)c1OC` (stereo not drawn), for which the growth in test [1] is 43.1%; in test [2], 32.1%; in [3] it was 41.5%; in test [4], 56.5%; in test [20] it was 23.9%; in test [6], 27.5%. The growth is 42.5% in test [8]; 44.3% in test [9]; 66.9% in [10]; 51% in test [12]; 23.2% in [13]; 45.9% in test [14]. For the same compound, the growth in [15] was 46.5%; in test [16] it was 53.3%; in test [17] it was 35.4%; in [18], 20.7%; in [19], 16.6%.
On to `CCSc1nnc2c3cc(Br)ccc3n(C)c2n1`, for which the growth is 96.7% in test [1]; 104% in test [2]; 92.6% in test [3]; 109% in test [4]; 101% in test [20]; 103% in test [7]. The growth in test [8] was 96%; in test [9], 123%; in test [10] it was 97.8%; in test [12], 102%; in test [13], 63.3%; in [15], 90.8%. In addition, the growth in test [16] was 80.9%; in test [17], 91.5%; in [18], 102%; in test [19], 107%.
In the case of `COc1nc2c(cc1S(=O)(=O)c1ccccc1)CCc1c-2cnn1-c1cccc(Cl)c1`, the growth was 71% in test [1]; 54.9% in [2]; 85.5% in test [3]; 98.2% in test [4]; 64.4% in [5]; 88% in [6]. In addition, the growth in test [7] is 71.2%; in test [8], 93.9%; in test [9], 86.4%; in [10], 88.9%; in [12] it was 77.4%; in test [13], -15.6% (active). Also, the growth in [14] is 94.2%; in test [15], 68.3%; in test [16] it was 63.5%; in [17], 54.6%; in test [18] it was 70.4%; in test [19] it was 66.1%.
Regarding `COc1cccc(OC)c1OC(=O)c1ccccc1`, the growth in test [1] is 109%; in test [2], 107%; in test [3] it was 82.5%; in [4], 104%; in test [20], 94.8%; in test [6], 96%. For the same compound, the growth was 97.1% in [7]; 92.7% in test [8]; 98.2% in [9]; 95.8% in test [11]; 91.2% in test [12]; 77.5% in test [13]. Moreover, the growth in test [14] was 114%; in test [15], 107%; in test [16], 88.4%; in [17] it was 85.6%; in test [18] it was 92.7%; in [19], 107%.
For the compound `Cc1nc2cc(Nc3nc(Nc4ccc(F)cc4)nc(-c4ccc(Cl)cc4)n3)ccc2n1Cc1ccccc1`, the growth in test [1] was 64.4%; in test [2], 55.8%; in test [3], 65.2%; in [4] it was 83.4%; in test [20], 69.7%; in test [6], 83.4%. In addition, the growth is 76.6% in [8]; 92.6% in test [9]; 83.6% in [10]; 77.1% in test [12]; 44.5% in test [13]; 112% in test [14]. The growth was 71.6% in test [15]; 90.4% in test [16]; 70.3% in [17]; 3.88% (active) in test [18]; 0.841% (active) in [19].
In the case of `Cc1cccc2c(=O)c3c(sc12)c(NCCCN)nc1ccccc13`, the growth in [1] was -69.2% (active); in [2], -52.8% (active); in [3] it was 19.7%; in test [4] it was 51.3%; in [5] it was 34.8%; in test [6] it was 47.3%. The growth in [7] was 14.2%; in test [8], -93.7% (active); in test [9], 8.94% (active); in [10] it was 89.2%; in test [11] it was 40.6%; in test [12], 22.1%. For the same compound, the growth is 19.6% in test [13]; 29% in test [14]; -82.9% (active) in [15]; 4.76% (active) in test [16]; -18.3% (active) in test [19].
With `CCCN(CCC)c1ccc(/C=C/c2ccc3cc(OCC)ccc3n2)cc1`, the growth is 78.6% in [1]; 66.7% in test [2]; 98.6% in [3]; 90% in test [4]; 74.9% in test [20]; 78.3% in test [6]. In addition, the growth was 86.6% in test [7]; 97.6% in test [8]; 64.8% in [9]; 88.2% in [10]; 86.3% in test [11]; 71.8% in [13]. Moreover, the growth in test [14] was 116%; in test [15] it was 92.4%; in [16], 85.1%; in test [17] it was 64.6%; in test [18], 63.4%; in test [19], 53%.
